High-throughput results (PubChem)
A selection: hits, their analogues and other compounds. The true share with any hit is near 12%.
Shiga inhibitor: A qHTS for Small Molecule Inhibitors of Shiga Toxin; Vero cells, Shiga toxin protein synthesis inhibition reporter; inhibition, % at 38.7 µM; 290,000 tested, 9.2% active; AID 2315, 2010; in the data active means inhibition mostly above about 28%, no sharp cut-off; inactive means mostly below about 43%
Sm TGR inh: qHTS Assay for the Inhibitors of Schistosoma Mansoni Peroxiredoxins | AID 485364, 2010 | purified TGR, DTNB reduction, TNB absorbance 405 nm | Potency, µM (highest dose often 114 µM), hits mostly inhibitors | Schistosoma mansoni thioredoxin glutathione reductase (TGR), Q962Y6 | 360,000 tested, 3% active; active means well fitted inhibition curve with a large enough effect; inconclusive means small, poorly fitted or top-dose-only effect; inactive means no such curve, though single readings can be large or run the other way; further: nearly all actives have a fitted effect of over 60% in size
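TGR 20 nM + NADPH 100 uM (dispensed conc.), cpd preinc 15 min RT; start with NADPH (500 uM addition) then DTNB (15 mM addition). Kinetic TNB absorbance, 405 nm filter. Four-parameter Hill fit across titration.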
Cycloheximide cs: Cycloheximide Counterscreen for Small Molecule Inhibitors of Shiga Toxin; cell reporter, cycloheximide protein synthesis inhibition counterscreen; max response, %; 300,000 tested, 12% active; in the data active means max response mostly above about 13%, no sharp cut-off; inactive means mostly below about 14%; further: read at 38.3 µM for the half of the compounds with a filed dose
FMDV inh: High Throughput Screening for Foot and Mouth Disease Virus Antivirals; FMDV antiviral cell-based qHTS; Potency, µM (titrated, usually from 57.9 µM), hits mostly inhibitors; 410,000 tested, 1.2% active; AID 1159524, 2015; calls by dose curve; tested in HEK293T cells; further: read-out not given here; nearly all actives have a fitted effect of over 45% in size
Large screens that a line does not name were inactive.

C/C=C/C=C/C(=O)OC(C)C(=O)Nc1cc([N+](=O)[O-])ccc1OC (centres undefined)	Sm TGR inh 22.4µM
Cc1nc(-c2ccc(NC(=O)C3CC3)cc2)cs1	Shiga inhibitor 81, Cycloheximide cs 23
S=C(NCc1cccc(Cl)c1)NCc1ccco1	none
O=C(Nc1ccccc1)OCc1cncs1	Shiga inhibitor 32
COc1ccc(OC)c(CNC(=O)Cc2ccc(NC(=O)N3CCCCc4ccccc43)cc2)c1	none (no result: Shiga inhibitor, Cycloheximide cs)
CCOC(=O)c1ccc(N2Cc3ccccc3C2=NC(=O)c2cccs2)cc1	none
O=[N+]([O-])c1c(NCCCO)cc(SCc2ccco2)c2nonc12	Sm TGR inh 3.16µM
CCCN(CCC)Cc1c(C(=O)N/N=C/C(C)=C\c2ccco2)nnn1-c1nonc1N	Sm TGR inh inconclusive
COc1ccc(-c2cc(-c3ccc(Cl)cc3)n[nH]2)c(O)c1	Shiga inhibitor 92, Cycloheximide cs 37
O=C(c1ccc(F)cc1)[C@@H]1[C@@H](C(=O)c2ccccc2)[C@@]2(C(=O)Nc3ccccc32)[C@H]2c3ccccc3C=CN12	Sm TGR inh 45µM (no result: FMDV inh)
Cc1cc(C)nc(S/C=C/C(=O)c2ccc(F)cc2)n1	Shiga inhibitor 68, Sm TGR inh 0.71µM, Cycloheximide cs 37 (no result: FMDV inh)
CCOc1ccccc1N1C(=O)CC(Nc2ccc(N3CCOCC3)cc2)C1=O (centres undefined)	Sm TGR inh 18µM
N#C/C(=C\c1cccc(O)c1)C(=O)N1CCCCC1	none (no result: Shiga inhibitor)
CCN(CC(=O)Nc1c(F)cccc1F)C(=O)c1ccc(N2CCOCC2)c([N+](=O)[O-])c1	Sm TGR inh 45µM, FMDV inh inconclusive (no result: Shiga inhibitor, Cycloheximide cs)
O=C(N/N=C/c1c[nH]c2ccccc12)c1cc(-c2ccc(-c3ccccc3)cc2)n[nH]1	Shiga inhibitor 54, Cycloheximide cs 35, FMDV inh inconclusive
O=S(=O)(Nc1cccc(-c2nc3cccnc3s2)c1)c1ccc2c(c1)OCCO2	none
COc1ccc(-c2csc3nc(-c4ccc(F)cc4)oc(=O)c23)cc1OC	none (no result: Shiga inhibitor, Cycloheximide cs)
CCC(=O)NNc1ncnc2c1cnn2-c1ccc(C)c(Cl)c1	none (no result: Shiga inhibitor, Cycloheximide cs)
O=C(NCc1nnc2n1CCN(Cc1cc(F)cc(F)c1)CC2)c1cccc(F)c1	none (no result: Shiga inhibitor, Sm TGR inh, Cycloheximide cs)
COc1ccc(C)cc1Nc1nc2c(S(=O)(=O)c3cc(C)ccc3C)nnn2c2ccsc12	none (no result: Shiga inhibitor, Cycloheximide cs)
C=C[C@@]1(C)CC(=O)[C@]2(O)[C@@]3(C)[C@H](O)CCC(C)(C)[C@@H]3[C@H](O)[C@H](OC(C)=O)[C@@]2(C)O1	none (no result: Sm TGR inh, FMDV inh)
COc1ccccc1CNC(=O)CN(C)S(=O)(=O)c1ccc(Br)s1	Shiga inhibitor 57, Cycloheximide cs 21
Cc1nnc(N/N=C/c2cccc(OCc3ccc(Cl)c(Cl)c3)c2)n1N	Shiga inhibitor 46.9, Cycloheximide cs 39.0
O=C(Nc1nc2ccc(S(=O)(=O)N3CCCC3)cc2s1)c1ccco1	none
O=C(CCCCC(=O)NCc1cccs1)NCc1cccs1	none
Cc1ccc2c(c1)=N/C(=N\c1[nH]c(O)c3ccccc13)N=2	none (no result: Shiga inhibitor, Sm TGR inh, Cycloheximide cs)
O=C(c1ccc(F)cc1)C1CCN(Cc2ccccc2)CC1	none (no result: Shiga inhibitor, Sm TGR inh, Cycloheximide cs)
Cc1ccccc1OCC(=O)Nc1ccc2c(c1)OCCO2	Shiga inhibitor 108, Cycloheximide cs 51
CCn1c(=NC(=O)CCS(=O)(=O)c2ccccc2)sc2cccc(OC)c21	FMDV inh 20µM
CCn1c(SCC(=O)N2CCN(c3ccccc3)CC2)nnc1-c1c[nH]c2ccccc12	FMDV inh inconclusive
Cn1ncc(N=Cc2ccccc2[N+](=O)[O-])c1C(N)=O	none
Cc1ccc(NC(=O)CSc2nc3c(c(=O)[nH]2)CN(Cc2ccccc2)CC3)cc1Cl	none (no result: Shiga inhibitor, Cycloheximide cs)
CCSc1nnc2ccc(-c3ccc(OC)c(OC)c3)nn12	Cycloheximide cs 25
COc1cccc(NC(=O)NCCc2ccc(Cl)cc2)c1	Cycloheximide cs 24
CCOC(=O)c1cnc2cc(C(F)(F)F)ccc2c1N1CCN(c2cccc(Cl)c2)CC1	none (no result: Shiga inhibitor, Cycloheximide cs)
O=C(NC(=S)Nc1ccccn1)c1ccc(-c2ccccc2)cc1	Shiga inhibitor 127, Cycloheximide cs 63
COc1ccnc(Oc2ccc(Cl)cc2)c1C#N	none
COC(=O)C1=C(C)NC(C)=C(C(=O)OC)C1c1cc2cc(C)ccc2[nH]c1=O	Sm TGR inh inconclusive
CCc1nnc(NC(=O)C2CCCN(S(=O)(=O)c3ccc(OC)cc3)C2)s1 (centres undefined)	Shiga inhibitor 72.3, Cycloheximide cs 37.6
COc1cccc(NC(=O)Nc2cc(-c3cn4cccnc4n3)ccc2OC)c1	none (no result: Shiga inhibitor, Cycloheximide cs)
CCOc1ccc2nc(N3CCCC(C(=O)NC4CCCC4)C3)sc2c1 (centres undefined)	Shiga inhibitor 20.3, Cycloheximide cs 32.8
COc1ccc(OC)c(Nc2sc(C(=O)c3ccccc3)c(N)c2S(=O)(=O)c2ccccc2)c1	none (no result: Shiga inhibitor, Cycloheximide cs)
O=C(N/N=C/c1cccs1)c1cccc2cc[nH]c12	none
CCC(C)NC(=O)CSc1ccc(Cl)cc1 (centres undefined)	Shiga inhibitor active, Cycloheximide cs 18.3
COc1nc2ccccc2nc1N1CCN(C)CC1	none
Cc1csc2nc(COc3ccccc3NC(=O)c3ccccc3Cl)cc(=O)n12	none (no result: Shiga inhibitor, Cycloheximide cs)
Cc1c(C)n(Cc2ccc(F)cc2)c2ccc(C(=O)Nc3ccc(Cl)cc3)cc12	none (no result: Shiga inhibitor, Cycloheximide cs)
COC(=O)c1cccc(NC(=O)c2ccccc2)c1	Shiga inhibitor 50.3, Cycloheximide cs 29.1
COCCNC(=O)c1c(NC(=O)Cc2coc3cc(C)ccc23)sc2c1CCCC2	none (no result: Shiga inhibitor, Cycloheximide cs)
CCc1nc(-c2cc(S(=O)(=O)N3CCN(c4ccc(F)cc4)CC3)ccc2OC)no1	none (no result: Shiga inhibitor, Cycloheximide cs)
CCOC(=O)C1(Cc2cccc(OC)c2)CCCN(C(=O)CNC(C)=O)C1 (centres undefined)	Cycloheximide cs 38 (no result: Shiga inhibitor)
COc1ccc(OC)c(N/C=C/C(=O)c2ccc(OC)c(OC)c2)c1	Cycloheximide cs 15
O=C(NC1CCCCCC1)c1cccs1	Shiga inhibitor 68, Cycloheximide cs 38
COC(=O)c1cccc(NC(=S)Nc2cccc(Cl)c2Cl)c1	Sm TGR inh 44.7µM
O=C(NCC1OCCCN1S(=O)(=O)c1cc(F)ccc1F)C(=O)NC1CCCCCC1 (centres undefined)	Cycloheximide cs 15
COC(=O)c1ccc(C(=O)NN)cc1	none
COc1ccc(C(=O)Nn2cnc3ccccc3c2=O)c(OC)c1	Shiga inhibitor 39, Cycloheximide cs 26
CCC(=O)Nc1cc(C(=O)OCC(=O)c2ccccc2)ccc1C	Shiga inhibitor active, Cycloheximide cs 53.1
CCOC(=O)N/N=C(C)/C=C/c1ccco1	Sm TGR inh 32µM, Cycloheximide cs 21
COc1ccc(OC)c(C(=O)c2ccc(C(=O)Nc3ccc4ccccc4c3)cc2)c1	Shiga inhibitor active, Cycloheximide cs 50
